Screening results: PubChem BioAssay, National Center for Advancing Translational Sciences (NCATS)
An excerpt weighted towards active compounds, which were near 21% of everything screened.
FBPA Giardia inh – qHTS Assay for Inhibitors of Fructose-1,6-bisphosphate Aldolase from Giardia Lamblia; hit rate 0.71% among 290,000; Potency, µM (titrated, usually from 59.6 µM), for the others: at the highest dose activity, negative = inhibition, usual class: inhibitors; purified Giardia FBPA; also: potency is read from the fitted curve at half-maximal effect; % is scaled to controls: 0 for no effect and ±100 for the full control effect; nearly all actives have a fitted effect of over 55% in size
Target sequence (A8B2U2 whole entry, looked up): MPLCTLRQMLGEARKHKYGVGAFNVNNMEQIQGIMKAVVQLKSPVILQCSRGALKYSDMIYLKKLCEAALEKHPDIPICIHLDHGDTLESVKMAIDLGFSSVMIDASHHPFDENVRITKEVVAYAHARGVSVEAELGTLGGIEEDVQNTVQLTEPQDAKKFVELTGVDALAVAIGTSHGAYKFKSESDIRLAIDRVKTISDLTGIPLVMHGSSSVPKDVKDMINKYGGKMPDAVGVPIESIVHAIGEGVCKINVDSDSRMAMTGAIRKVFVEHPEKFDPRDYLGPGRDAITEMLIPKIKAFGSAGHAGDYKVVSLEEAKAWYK
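40 nM FBPA preincubated 10 min at RT with compound (up to 57.5 uM final), then substrate plus GAPDH/TPI/NAD/arsenate coupling and diaphorase/resazurin added. Fluorescence read after 20 min at RT, 525/598 nm.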
Pf growth 48h – Primary qHTS for delayed death inhibitors of the malarial parasite plastid, 48 hour incubation | P. falciparum luciferase growth in erythrocytes, 48 h | hit rate 5.9% among 310,000 | Potency, µM (titrated, usually from 28.7 µM), without a hit: at the highest dose activity change, negative = inhibition, usual class: inhibitors; also: potency is read from the fitted curve at half-maximal effect; % is scaled to controls: 0 for no effect and ±100 for the full control effect
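Erythrocytes infected with P. falciparum carrying an integrated firefly luciferase reporter (2% hematocrit, 0.1% parasitemia final) were exposed to compounds in RPMI 1640 with 0.5% Albumax at 37 C, 5% CO2. Growth inhibition was scored as reduced luminescence.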
NS1 inh – qHTS Assay for Inhibitors of Influenza NS1 Protein Function | Potency, µM (series often up to 46.1 µM), for the others: top-dose activity, positive = more growth | hit rate 0.4% among 270,000 | AID 2326, 2010; calls by dose curve; also: potency is read from the fitted curve at half-maximal effect; actives are rising curves; nearly all actives have a fitted effect of over 50% in size
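In this qHTS, NS1 from influenza A is expressed in budding yeast, where it slows growth. Cells are switched from glucose to 2% galactose medium (pH 6.0, -URA), treated with compound, and growth recovery is read at OD600.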
Pf growth 96h – Primary qHTS for delayed death inhibitors of the malarial parasite plastid, 96 hour incubation; Potency, µM (series often up to 28.7 µM), inactives show at the highest dose activity change, negative = inhibition, most hits filed as inhibitors; P. falciparum luciferase reporter growth, 96 h; hit rate 6.9% among 320,000; AID 504834, 2011; also: potency is read from the fitted curve at half-maximal effect; % is scaled to controls: 0 for no effect and ±100 for the full control effect
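Plates of compound plus infected erythrocytes (2% hematocrit, 0.05% parasitemia final) incubate 96 hours, 37 C, 5% CO2. Detection reagent added; reduced luminescence from the parasites' luciferase reporter flags inhibition.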
CHX counter – Cycloheximide Counterscreen for Small Molecule Inhibitors of Shiga Toxin. cell reporter, cycloheximide protein synthesis inhibition counterscreen. max response, %. hit rate 12% among 300,000. AID 2314, 2010; in the data active = max response mostly above about 13%, no sharp cut-off; inactive = mostly below about 14%; also: read at 38.3 µM for the half of the compounds with a filed dose; 0% is about no effect
Shiga inhibitor – A qHTS for Small Molecule Inhibitors of Shiga Toxin | inhibition, % at 38.7 µM | hit rate 9.2% among 290,000 | Vero cells, Shiga toxin protein synthesis inhibition reporter; in the data active = inhibition mostly above about 28%, no sharp cut-off; inactive = mostly below about 43%; also: 0% is about no effect
* = called active by the depositor; [ ] = dose if it differs, or a comment. Unless noted, calls follow the shape of the dose curve; as a rule, active = well fitted curve in the direction sought with a large enough effect; inconclusive = small, poorly fitted or top-dose-only effect, or another doubt; inactive = no such curve, though single readings can be large; an effect the other way counts as inactive or inconclusive.

Screening Cc1ccnc(NC(=O)c2cccc(S(=O)(=O)N3CCCc4ccccc43)c2)c1 returned Pf growth 48h 1.9µM* and Pf growth 96h 1.9µM*.
`O=C(O)c1cccc(-c2nc(-c3ccccc3C(F)(F)F)no2)c1` gave Pf growth 48h 4.1µM* and Pf growth 96h inconclusive.
`COc1ccc(CNc2cccc3[nH]c(C(F)(F)F)nc23)cc1OC` gave FBPA Giardia inh inconclusive, Pf growth 48h 1.5µM*, NS1 inh inconclusive, Pf growth 96h -11%, CHX counter -5 and Shiga inhibitor -9.
Cc1ccc(C)c(NC(=O)CN(C)C(=O)Cn2c(=O)oc3ccccc32)c1 was read as Pf growth 48h -29% and Pf growth 96h 9%.
Screening COc1ccc(C=C2c3ccccc3C(=O)c3ccccc32)c(OC)c1 returned FBPA Giardia inh -8%, Pf growth 48h inconclusive, NS1 inh 12%, Pf growth 96h inconclusive, CHX counter -4 and Shiga inhibitor -7.
O=C(Nc1ccc(Br)c(C(F)(F)F)c1)c1ccccc1 was read as FBPA Giardia inh -9%, Pf growth 48h 71%, NS1 inh -52%, Pf growth 96h -17%, CHX counter 46* and Shiga inhibitor 21.
COc1ccc(Cc2nc3ccc(C(=O)NC4CCOC4)cc3o2)cc1 (stereo unspecified) was read as FBPA Giardia inh 3%, Pf growth 48h -5%, NS1 inh -10%, Pf growth 96h inconclusive, CHX counter 9 and Shiga inhibitor 20.
Nc1c(N(CCC2=CCCCC2)C(=O)c2ccco2)c(=O)[nH]c(=O)n1Cc1ccccc1 was read as Pf growth 48h inconclusive and Pf growth 96h -19%.
For CC(=O)c1cccc(NC(=O)C(OC(=O)c2cccc(S(=O)(=O)N(C)c3ccccc3)c2)c2ccccc2)c1 (stereo unspecified) the results were FBPA Giardia inh -1%, Pf growth 48h -11%, NS1 inh inconclusive, Pf growth 96h -20%, CHX counter 1 and Shiga inhibitor -15.
Screening CC(C)CN1CC[C@@]2(CCCN(C(=O)c3cccc(F)c3)C2)C1 returned FBPA Giardia inh -8%.
`Cc1c2cnn(CC(=O)N3CCC4(CC3)OCCO4)c(=O)c2c(C)n1Cc1ccccc1F` gave FBPA Giardia inh -12%, Pf growth 48h 3%, NS1 inh 17%, Pf growth 96h 0.01µM*, CHX counter -3 and Shiga inhibitor -5.
Screening O=C(CCC(=O)c1ccccc1)Nc1ccc(C(=O)O)cc1 returned FBPA Giardia inh 18%, Pf growth 48h 6%, NS1 inh 14%, Pf growth 96h -25%, CHX counter -1 and Shiga inhibitor 8.
For CCc1cc2c(NCCO)ncnc2s1 the results were FBPA Giardia inh -1%, Pf growth 48h 8%, NS1 inh 7%, CHX counter -3 and Shiga inhibitor -17.
`O=C(Nc1cccc([N+](=O)[O-])c1)C1C2CCCCC21` (stereo unspecified) gave FBPA Giardia inh 7%, Pf growth 48h 2%, NS1 inh 4%, Pf growth 96h inconclusive, CHX counter 3 and Shiga inhibitor 16.
Screening CN(C)CCCNC(=S)Nc1ccc(Br)cc1 returned FBPA Giardia inh 4%, Pf growth 48h -11%, NS1 inh 1%, Pf growth 96h 30%, CHX counter 1 and Shiga inhibitor 20.
For COc1cc2c3c(c1OC)C1(C=CC(=O)C=C1)CC3N(C(=O)CCC(=O)O)CC2 (stereo unspecified) the results were FBPA Giardia inh -1%, Pf growth 48h 2.1µM*, NS1 inh -2%, Pf growth 96h -26%, CHX counter -3 and Shiga inhibitor -6.
`Cc1occc1C(=O)OCC(=O)Nc1ccc(F)cc1` gave FBPA Giardia inh -1%, Pf growth 48h 76%, NS1 inh -18%, Pf growth 96h 101%, CHX counter 36* and Shiga inhibitor 75.
CCCSc1ccc([C@H]2N[C@@](C)(C(=O)OC)[C@H]3C(=O)N(C)C(=O)[C@@H]23)cc1OC was read as Pf growth 48h inconclusive and Pf growth 96h 10%.
Screening Cc1c(C(=O)N(C)c2ccccc2Cl)cnn1-c1ccccc1 returned FBPA Giardia inh 7%, Pf growth 48h 2%, NS1 inh 28%, Pf growth 96h -14%, CHX counter 12* and Shiga inhibitor 30*.
Screening CCCn1c(SCC(=O)N2CCN(CC)CC2)nc2c1c(=O)n(C)c(=O)n2C returned Pf growth 48h 25%, NS1 inh -1%, Pf growth 96h -1%, CHX counter -2 and Shiga inhibitor 1.
For CC1CCN(c2ccc3nnc(CCC(=O)Nc4ccc(F)cc4)n3n2)CC1 the results were FBPA Giardia inh 15%, Pf growth 48h inconclusive, NS1 inh -13%, Pf growth 96h inconclusive, CHX counter -3 and Shiga inhibitor -8.
`Cc1ccccc1CSCc1nc2ccccc2[nH]1` gave FBPA Giardia inh -9%, Pf growth 48h inconclusive, NS1 inh -2%, Pf growth 96h -26%, CHX counter 32* and Shiga inhibitor 39*.
Cc1nn(-c2ccccc2)c(N2CCCC2)c1/C=N/NC(=O)c1ccccc1O was read as FBPA Giardia inh 4%, Pf growth 48h 8.3µM*, NS1 inh -23%, Pf growth 96h 13µM*, CHX counter 12 and Shiga inhibitor 44.
For Oc1ccc(/C=N/Nc2ccc3ccccc3c2)c(O)c1 the results were FBPA Giardia inh -17%, Pf growth 48h inconclusive, Pf growth 96h inconclusive, CHX counter 31* and Shiga inhibitor 44*.
Screening CC(C)c1ccc(OCC(=O)N(c2ccccn2)C2CCCCC2)cc1 returned FBPA Giardia inh -2%, Pf growth 48h inconclusive, NS1 inh -36%, Pf growth 96h 15%, CHX counter 17* and Shiga inhibitor 19.
Cc1cccc(C(=O)O/N=C(\N)Cc2ccc([N+](=O)[O-])cc2)c1 was read as FBPA Giardia inh 1%, Pf growth 48h inconclusive, NS1 inh -199%, Pf growth 96h inconclusive, CHX counter 11 and Shiga inhibitor 21.
For C/C(=N\NC(=O)COc1ccccc1-c1ccccc1)c1ccccn1 the results were FBPA Giardia inh 5%, Pf growth 48h 2.1µM*, Pf growth 96h inconclusive, CHX counter -2 and Shiga inhibitor -4.
Screening CC(Cc1ccccc1)[n+]1cc(/N=C(\[O-])Nc2ccccc2)on1 (stereo unspecified) returned FBPA Giardia inh 2%, Pf growth 48h 4%, NS1 inh -16%, CHX counter 17* and Shiga inhibitor 28.
For COc1ccc(OC)c2c1sc(=NC(=O)c1ccco1)n2C the results were FBPA Giardia inh 0%, NS1 inh -12%, Pf growth 96h inconclusive, CHX counter -2 and Shiga inhibitor -8.
